# According to paper PMC7862700, “An all-to-all approach to the identification of sequence-specific readers for epigenetic DNA modifications on cytosine”:
# What was measured:
# Assay in all cases: DAPPL (digital affinity profiling via proximity ligation, sequencing); 10 mM Tris-HCl pH 7.5, 50 mM NaCl, 1 mM DTT, 4% glycerol, room temperature, 30 min; GST-TFs on glutathione beads, 16-mer random dsDNA library, 0.1% formaldehyde crosslink after washing; high values mean tight binding
# Settings in all cases: protein: recombinant; tags: N-terminal GST; dsDNA, one strand shown
# [1] = molecular target: T1, FLI1 (Homo sapiens, UniProt Q01543 1-452)
# T1 sequence: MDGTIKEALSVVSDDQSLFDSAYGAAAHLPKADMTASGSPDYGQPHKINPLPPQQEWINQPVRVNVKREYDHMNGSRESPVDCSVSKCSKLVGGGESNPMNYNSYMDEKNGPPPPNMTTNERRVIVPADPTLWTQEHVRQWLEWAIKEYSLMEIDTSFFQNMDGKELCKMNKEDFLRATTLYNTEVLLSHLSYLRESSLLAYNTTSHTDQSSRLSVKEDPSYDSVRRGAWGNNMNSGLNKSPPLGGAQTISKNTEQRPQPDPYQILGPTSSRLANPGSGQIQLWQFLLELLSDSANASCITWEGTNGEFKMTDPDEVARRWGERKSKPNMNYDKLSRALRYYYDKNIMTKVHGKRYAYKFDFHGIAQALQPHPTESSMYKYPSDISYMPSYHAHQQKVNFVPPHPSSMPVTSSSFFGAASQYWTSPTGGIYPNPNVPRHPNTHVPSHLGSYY
# Method in brief: (§1)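 Human transcription factors fused to GST were expressed in yeast, captured on glutathione beads, given DNA barcodes and pooled with a GST-only negative control. Pools were incubated with 200 nmole of a 16-mer random double-stranded DNA library in Tris/NaCl/DTT/glycerol buffer at room temperature for 30 min. They were then washed, crosslinked with 0.1% formaldehyde, proximity-ligated (BsaI/T4 ligase, 1 h, 37 °C), PCR-amplified and sequenced on an Illumina NextSeq500. Binding signal is each 6-mer's read frequency for a factor divided by its frequency for the GST control.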
# [2] = molecular target: T2, ELK1 (Homo sapiens, UniProt P19419 1-428)
# T2 sequence: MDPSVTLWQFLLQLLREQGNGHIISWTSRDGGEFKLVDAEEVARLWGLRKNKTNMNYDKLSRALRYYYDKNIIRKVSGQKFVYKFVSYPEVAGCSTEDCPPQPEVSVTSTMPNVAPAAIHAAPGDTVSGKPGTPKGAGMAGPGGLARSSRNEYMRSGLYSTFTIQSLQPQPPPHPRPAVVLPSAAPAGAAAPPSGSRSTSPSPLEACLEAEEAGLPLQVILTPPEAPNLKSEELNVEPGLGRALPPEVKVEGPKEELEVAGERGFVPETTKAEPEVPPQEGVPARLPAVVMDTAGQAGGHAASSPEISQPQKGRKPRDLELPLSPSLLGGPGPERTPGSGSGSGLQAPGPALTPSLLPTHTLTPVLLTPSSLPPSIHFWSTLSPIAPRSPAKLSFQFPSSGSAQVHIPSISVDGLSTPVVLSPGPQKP
# Method in brief: as §1
# [3] = molecular target: T3, ELF3 (Homo sapiens, UniProt P78545 1-371)
# T3 sequence: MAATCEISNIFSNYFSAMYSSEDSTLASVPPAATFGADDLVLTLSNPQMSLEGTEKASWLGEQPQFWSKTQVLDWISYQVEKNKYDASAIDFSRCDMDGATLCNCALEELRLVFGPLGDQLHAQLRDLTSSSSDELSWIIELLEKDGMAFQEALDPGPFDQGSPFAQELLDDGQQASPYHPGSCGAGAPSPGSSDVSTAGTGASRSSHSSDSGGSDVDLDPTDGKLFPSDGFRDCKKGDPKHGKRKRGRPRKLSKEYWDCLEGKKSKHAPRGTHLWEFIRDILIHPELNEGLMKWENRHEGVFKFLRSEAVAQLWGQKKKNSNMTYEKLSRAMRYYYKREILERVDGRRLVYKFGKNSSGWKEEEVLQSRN
# Method in brief: as §1
# [4] = molecular target: T4, ERF (Homo sapiens, UniProt P50548 1-548)
# T4 sequence: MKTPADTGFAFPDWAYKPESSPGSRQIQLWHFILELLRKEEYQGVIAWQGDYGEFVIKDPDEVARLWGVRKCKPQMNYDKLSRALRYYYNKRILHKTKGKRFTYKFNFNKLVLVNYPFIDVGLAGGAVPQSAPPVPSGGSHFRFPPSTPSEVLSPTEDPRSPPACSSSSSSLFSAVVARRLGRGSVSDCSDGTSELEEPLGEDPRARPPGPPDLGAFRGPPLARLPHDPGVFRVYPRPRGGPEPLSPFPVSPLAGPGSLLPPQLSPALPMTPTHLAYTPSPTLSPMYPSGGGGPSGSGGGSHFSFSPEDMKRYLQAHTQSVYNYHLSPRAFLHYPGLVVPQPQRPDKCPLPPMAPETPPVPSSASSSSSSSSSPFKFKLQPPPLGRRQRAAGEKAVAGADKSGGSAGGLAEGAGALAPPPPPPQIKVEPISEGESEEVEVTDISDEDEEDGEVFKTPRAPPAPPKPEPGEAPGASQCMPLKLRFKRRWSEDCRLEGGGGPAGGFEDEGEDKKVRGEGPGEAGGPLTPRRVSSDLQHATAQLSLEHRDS
# Method in brief: as §1
# [5] = molecular target: T5, ETV3L (Homo sapiens, UniProt Q6ZN32 1-361)
# T5 sequence: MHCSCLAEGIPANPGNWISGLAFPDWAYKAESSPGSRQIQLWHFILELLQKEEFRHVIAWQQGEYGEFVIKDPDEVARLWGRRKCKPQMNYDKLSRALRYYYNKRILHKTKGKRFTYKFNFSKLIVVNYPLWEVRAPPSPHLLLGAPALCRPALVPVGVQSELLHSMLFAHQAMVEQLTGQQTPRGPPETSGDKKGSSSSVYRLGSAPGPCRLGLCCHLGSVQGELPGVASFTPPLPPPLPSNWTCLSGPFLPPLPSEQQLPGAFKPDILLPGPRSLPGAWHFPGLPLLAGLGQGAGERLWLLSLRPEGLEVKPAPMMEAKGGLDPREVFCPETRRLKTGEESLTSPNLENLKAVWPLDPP
# Method in brief: as §1
# [6] = molecular target: T6, ETS2 (Homo sapiens, UniProt P15036 1-469)
# T6 sequence: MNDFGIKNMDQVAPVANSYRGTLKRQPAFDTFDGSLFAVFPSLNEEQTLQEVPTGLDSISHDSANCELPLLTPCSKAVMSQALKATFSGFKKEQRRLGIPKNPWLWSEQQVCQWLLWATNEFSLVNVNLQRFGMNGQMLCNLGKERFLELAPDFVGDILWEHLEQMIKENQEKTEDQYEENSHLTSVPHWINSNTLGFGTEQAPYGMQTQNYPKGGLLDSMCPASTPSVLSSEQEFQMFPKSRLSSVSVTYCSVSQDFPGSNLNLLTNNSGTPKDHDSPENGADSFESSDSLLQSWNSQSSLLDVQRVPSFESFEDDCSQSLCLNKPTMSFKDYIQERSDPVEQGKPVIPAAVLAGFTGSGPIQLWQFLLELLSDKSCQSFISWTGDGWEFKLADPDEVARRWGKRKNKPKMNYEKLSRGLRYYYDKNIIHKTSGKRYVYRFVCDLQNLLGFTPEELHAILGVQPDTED
# Method in brief: as §1
# [7] = molecular target: T7, ETV7 (Homo sapiens, UniProt Q9Y603 1-341)
# T7 sequence: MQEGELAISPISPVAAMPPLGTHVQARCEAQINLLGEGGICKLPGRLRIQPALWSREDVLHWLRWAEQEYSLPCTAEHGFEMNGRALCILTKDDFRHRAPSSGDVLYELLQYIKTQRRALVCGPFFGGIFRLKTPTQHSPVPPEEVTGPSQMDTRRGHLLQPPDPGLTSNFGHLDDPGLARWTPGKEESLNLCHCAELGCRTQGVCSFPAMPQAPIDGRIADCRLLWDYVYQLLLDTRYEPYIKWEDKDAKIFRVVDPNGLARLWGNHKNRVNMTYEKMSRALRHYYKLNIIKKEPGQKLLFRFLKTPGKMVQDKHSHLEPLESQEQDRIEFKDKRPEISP
# Method in brief: as §1
sequence,measurement,setting,value
TAGGTA,binding signal,[1],"1.02 fold enrichment (6-mer frequency, TF over GST control)"
same,binding signal,[2],"1.06 fold enrichment (6-mer frequency, TF over GST control)"
same,binding signal,[3],"1.12 fold enrichment (6-mer frequency, TF over GST control)"
same,binding signal,[4],"1.08 fold enrichment (6-mer frequency, TF over GST control)"
same,binding signal,[5],"1.01 fold enrichment (6-mer frequency, TF over GST control)"
same,binding signal,[6],"1.03 fold enrichment (6-mer frequency, TF over GST control)"
same,binding signal,[7],"1.1 fold enrichment (6-mer frequency, TF over GST control)"
